Source: the supplement of paper PMC12494721
Counter-ions that a name gives are not always drawn.

System: Escherichia coli IAI1
Experiment: fold change of Cadaverine concentration vs plate DMSO controls (fold change (ratio)); higher = more amine produced, active = hit call of the paper (significant change in both replicates, either direction)
Details: incubation time: 27 h, anaerobic, 37 °C;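 for the amine columns active = adjusted P below 0.05 in both replicates with a change the same way and a mean fold change under 0.8 or over 1.25; inactive = the rest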
Summary of the method: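 Extracts of whole anaerobic mGAM cultures were analysed for amines by LC–triple-quadrupole MS with dynamic MRM and external calibration curves, with drift corrected within batch. Four gut strains were grown at 37 °C for 27 h in 80 µL wells with compounds at 20 µM final, sweeteners at 50 µM final. Each value expresses fold change over plate DMSO controls. The average of 2 biological replicates is shown.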

Row | Structure (SMILES) | fold change of Cadaverine concentration
1 | Nc1nc(CC(=O)Nc2ccc(CCNC[C@H](O)c3ccccc3)cc2)cs1 [Mirabegron] (20 µM) | 1.06 (inactive)
2 | CS(=O)(=O)OCCCCOS(C)(=O)=O [Busulfan] (20 µM) | 1.04 (inactive)
3 | CCN(CC)CCOC(=O)C(Cc1cccc2ccccc12)CC1CCCO1 (centres undefined) [Nafronyl oxalate] (20 µM) | 1.03 (inactive)
4 | C[C@H]1O[C@@H](O[C@H]2[C@@H](O)C[C@H](O[C@H]3[C@@H](O)C[C@H](O[C@H]4CC[C@@]5(C)[C@H](CC[C@@H]6[C@@H]5C[C@@H](O)[C@]5(C)[C@@H](C7=CC(=O)OC7)CC[C@]65O)C4)O[C@@H]3C)O[C@@H]2C)C[C@H](O)[C@@H]1O [Digoxin] (20 µM) | 0.992 (inactive)
5 | COc1cc(N)c(Cl)cc1C(=O)NC1CCN(CCCOc2ccc(F)cc2)CC1OC (centres undefined) [Cisapride] (20 µM) | 1.02 (inactive)
6 | O=C(O[C@@H]1C[C@@H]2C[C@H]3C[C@H](C1)N2CC3=O)c1c[nH]c2ccccc12 [Dolasetron mesilate] (20 µM) | 0.979 (inactive)
7 | Cc1oncc1C(=O)Nc1ccc(C(F)(F)F)cc1 [Leflunomide] (20 µM) | 1.08 (inactive)
8 | CC(C)Cn1cnc2c(N)nc3ccccc3c21 [Imiquimod] (20 µM) | 1.04 (inactive)
9 | Clc1ccc2c(c1)C(N1CCNCC1)=Nc1ccccc1O2 [Amoxapine] (20 µM) | 1.02 (inactive)
10 | CCCCCN(C)CCC(O)(P(=O)(O)O)P(=O)(O)O [Ibandronate sodium] (20 µM) | 1.03 (inactive)
11 | CN1CCc2c(c3ccccc3n2Cc2ccccc2)C1 [Mebhydroline 1,5-naphtalenedisulfonate] (20 µM) | 0.982 (inactive)
12 | C=C1/C(=C\C=C2/CCC[C@]3(C)[C@@H]([C@H](C)/C=C/[C@@H](O)C4CC4)CC[C@@H]23)C[C@@H](O)C[C@@H]1O [Calcipotriene] (20 µM) | 0.969 (inactive)
13 | Cc1nc(=O)c2cc(CN(C)c3ccc(C(=O)N[C@@H](CCC(=O)O)C(=O)O)s3)ccc2[nH]1 [Raltitrexed] (20 µM) | 0.943 (inactive)
14 | Cc1cn[nH]c1 [Fomepizole] (20 µM) | 1.02 (inactive)
15 | CC[C@@H]1C(=O)OC[C@@H]1Cc1cncn1C [Pilocarpine nitrate] (20 µM) | 1.04 (inactive)
16 | C=C(CC)C(=O)c1ccc(OCC(=O)O)c(Cl)c1Cl [Ethacrynic acid] (20 µM) | 0.985 (inactive)
17 | Cc1cccc(C)c1OCC(=O)N[C@@H](Cc1ccccc1)[C@@H](O)C[C@H](Cc1ccccc1)NC(=O)[C@H](C(C)C)N1CCCNC1=O [Lopinavir] (20 µM) | 1.02 (inactive)
18 | OCCN1C[C@H](O)[C@@H](O)[C@H](O)[C@H]1CO [Miglitol] (20 µM) | 0.964 (inactive)
19 | CCOc1ccccc1OCC1CNCCO1 (centres undefined) [Viloxazine hydrochloride] (20 µM) | 0.971 (inactive)
20 | CC[C@@]1(O)C(=O)OCc2c1cc1n(c2=O)Cc2cc3c(CN(C)C)c(O)ccc3nc2-1 [Topotecan] (20 µM) | 0.961 (inactive)

Row | Structure (SMILES) | fold change of Cadaverine concentration
21 | CC(C)N1CCN(c2ccc(OCC3COC(Cn4cncn4)(c4ccc(Cl)cc4Cl)O3)cc2)CC1 (centres undefined) [Terconazole] (20 µM) | 0.989 (inactive)
22 | CN1CCN(c2c(F)cc3c(=O)c(C(=O)O)cn4c3c2OCN4C)CC1 [Marbofloxacin] (20 µM) | 0.231 (active)
23 | O=C(O)c1cc(=O)[nH]c(=O)[nH]1 [Orotic acid] (20 µM) | 1.03 (inactive)
24 | c1ccc2c(c1)Cc1ccccc1-2 [Fluorene] (20 µM) | 0.914 (inactive)
25 | Oc1c(Br)cc(Br)c2cccnc12 [Broxyquinoline] (20 µM) | 1.2 (inactive)
26 | CCC[C@@H]1C[C@@H](C(=O)N[C@@H]([C@H]2O[C@H](SC)[C@H](O)[C@@H](O)[C@H]2O)[C@H](C)Cl)N(C)C1 [Clindamycin hydrochloride] (20 µM) | 0.844 (inactive)
27 | COC(=O)Nc1nc2cc(Sc3ccccc3)ccc2[nH]1 [Fenbendazole] (20 µM) | 0.967 (inactive)
28 | CN(c1nccc(=O)[nH]1)C1CCN(c2nc3ccccc3n2Cc2ccc(F)cc2)CC1 [Mizolastine] (20 µM) | 0.977 (inactive)
29 | CC[N+](C)(C)c1cccc(O)c1 [Edrophonium chloride] (20 µM) | 0.919 (inactive)
30 | CC[C@@H]([C@H](C)O)n1ncn(-c2ccc(N3CCN(c4ccc(OC[C@@H]5CO[C@@](Cn6cncn6)(c6ccc(F)cc6F)C5)cc4)CC3)cc2)c1=O [Posaconazole hydrate] (20 µM) | 1.02 (inactive)
31 | COCC1=C(C(=O)OC(C)OC(=O)OC(C)C)N2C(=O)[C@@H](NC(=O)/C(=N\OC)c3csc(N)n3)[C@H]2SC1 (some centres undefined) [Cefpodoxime proxetil] (20 µM) | 1.43 (active)
32 | O=c1n(CCCN2CCN(c3cccc(Cl)c3)CC2)nc2ccccn12 [Trazodone hydrochloride] (20 µM) | 0.982 (inactive)
33 | CC1=C(C(=O)O)N2C(=O)[C@@H](NC(=O)[C@H](N)c3ccccc3)[C@H]2SC1 [Cephalexin monohydrate] (20 µM) | 0.879 (inactive)
34 | CCCSc1nc(N[C@@H]2C[C@H]2c2ccc(F)c(F)c2)c2nnn([C@@H]3C[C@H](OCCO)[C@@H](O)[C@H]3O)c2n1 [Ticagrelor] (20 µM) | 1.07 (inactive)
35 | Cc1cc(NS(=O)(=O)c2ccc(N)cc2)nc(C)n1 [Sulfisomidine] (20 µM) | 0.993 (inactive)
36 | CN1CCN(C(c2ccccc2)c2ccc(Cl)cc2)CC1 (centres undefined) [Chlorcyclizine hydrochloride] (20 µM) | 0.889 (inactive)
37 | OC[C@H](O)C(O)[C@@H](O)CO [L-Arabinitol] (50 µM) | 0.981 (inactive)
38 | CC(C)COC(=O)OCN1C(=O)CN(CCN2CC(=O)N(COC(=O)OCC(C)C)C(=O)C2)CC1=O [Sobuzoxane] (20 µM) | 0.988 (inactive)
39 | CCCNC(=O)NS(=O)(=O)c1ccc(Cl)cc1 [Chlorpropamide] (20 µM) | 0.993 (inactive)
